From PubChem
FLuc modulator – qHTS profiling assay for firefly luciferase inhibitor/activator using purifed enzyme and Km concentrations of substrates (counterscreen for miR-21 project); purified FLuc, Km substrates, luminescence inhibition; Potency, µM (doses to about 57.5 µM), inactives show at the top dose activity change, negative = inhibition, hits mostly inhibitors; 360,000 compounds, 6.9% hits; AID 588342, 2011;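 note: plate controls were vehicle for no effect and reference inhibitor for full effect; nearly all actives have a fitted effect of over 55% in size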
Target sequence (P08659 whole entry, looked up): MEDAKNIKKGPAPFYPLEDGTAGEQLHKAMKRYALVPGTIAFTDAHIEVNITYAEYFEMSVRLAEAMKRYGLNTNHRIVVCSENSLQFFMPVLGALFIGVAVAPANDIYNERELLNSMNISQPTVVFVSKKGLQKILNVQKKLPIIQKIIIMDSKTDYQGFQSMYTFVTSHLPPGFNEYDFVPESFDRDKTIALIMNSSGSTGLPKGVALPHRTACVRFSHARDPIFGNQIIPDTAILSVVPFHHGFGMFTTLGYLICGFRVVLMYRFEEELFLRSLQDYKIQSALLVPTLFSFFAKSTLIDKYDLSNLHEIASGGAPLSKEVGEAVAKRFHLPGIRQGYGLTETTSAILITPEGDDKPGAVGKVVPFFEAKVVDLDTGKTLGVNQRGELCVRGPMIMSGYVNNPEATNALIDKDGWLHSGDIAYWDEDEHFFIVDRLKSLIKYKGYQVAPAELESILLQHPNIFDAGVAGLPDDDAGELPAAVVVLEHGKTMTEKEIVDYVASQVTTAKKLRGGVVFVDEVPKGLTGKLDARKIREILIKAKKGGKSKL
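Purified P. pyralis luciferase (10nM final) with 10uM D-luciferin and 10uM ATP (Km levels) in 50mM Tris acetate pH 7.5, 10mM Mg acetate, 0.01% Tween-20, 0.05% BSA; qHTS 6-point titration, ~60 µM downward; luminescence read.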
Rab9 prom act – qHTS Assay for Rab9 Promoter Activators. Huh7 Rab9 promoter-luciferase reporter, luminescence, 24 h. Potency, µM (highest dose often 9.22 µM), inactives show at the top dose activation, negative = inhibition, usual class: activators. 320,000 compounds, 2.8% hits; note: % of control where 0% means no effect; nearly all actives have a fitted effect of over 60% in size
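Quantitative HTS format; Huh7 Rab9-luciferase reporter cells (1500/well) receive compound 2 h post-plating, incubate 24 h at 37 °C, then get luciferase reagent for 10 min before luminescence reading.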
NPC1 promoter act – qHTS Assay for NPC1 Promoter Activators; 320,000 compounds, 2.4% hits; Potency, µM (series often up to 9.22 µM), for inactives: at the highest dose activation, usual class: activators; Huh7 NPC1 promoter luciferase reporter, 24 h; note: % of control where 0% means no effect; nearly all actives have a fitted effect of over 60% in size
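Luminescence from an NPC1 promoter-driven luciferase reporter in stably transfected Huh7 cells was measured after 24 h compound treatment at 37 °C, followed by 10 min ambient incubation with luciferase detection reagent.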
SMN2 splice up – qHTS Assay for Enhancers of SMN2 Splice Variant Expression; HEK293 SMN2-luciferase splicing reporter, luminescence, 30-36 h; 210,000 compounds, 2.8% hits; Potency, µM (top dose mostly 46.1 µM), for the others: at the highest dose activity change, positive = activation, usual class: activators; note: % of control where 0% means no effect; nearly all actives have a fitted effect of over 55% in size
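HEK293 cells carry an SMN2 […]–luciferase reporter in which exon 7 inclusion puts luciferase in frame. Cells were plated 10-12 h before compound addition, then incubated 30-36 h at 37C. ONE-Glo luminescence was read; sodium butyrate at 4.5 mM final served as control.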
ELG1 repair inh – qHTS screen for small molecules that inhibit ELG1-dependent DNA repair in human embryonic kidney (HEK293T) cells expressing luciferase-tagged ELG1; HEK293T ELG1-luciferase reporter, luminescence, 16 h; DNA damage induced by 5-fluorouridine; Potency, µM (titrated, usually from 46.1 µM), without a hit: at the highest dose activity change, negative = inhibition, hits mostly inhibitors; 330,000 compounds, 2.3% hits; AID 504467, 2011; note: % is set by controls: 0 for no effect and ±100 for the full control effect; nearly all actives have a fitted effect of over 55% in size
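HEK293T cells expressing luciferase-tagged ELG1 (2,000/well) received 5-Fluorouridine plus compound or DMSO for 16 hr at 37 °C. Luciferase was read by ONE-Glo luminescence after 30 min at room temperature.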
ELG1 genotox – qHTS screen for small molecules that induce genotoxicity in human embryonic kidney (HEK293T) cells expressing luciferase-tagged ELG1. HEK293T ELG1-luciferase reporter, luminescence, 16 h. Potency, µM (top dose mostly 46 µM), for the others: at the highest dose activity change, positive = activation, most hits filed as activators. 330,000 compounds, 1.3% hits. AID 504466, 2011; note: % of control where 0% means no effect; nearly all actives have a fitted effect of over 60% in size
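Step 1: seed 2,000 HEK293T ELG1-luciferase cells per well. Step 2: add compound or DMSO, incubate 16 hr at 37 °C. Step 3: ONE-Glo, 30 min at room temperature, read luminescence.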
The depositor's hits bear a star; ? = inconclusive; / = no result given; [ ] = remark or other dose. Rows were chosen to be rich in hits. Some 9.3% of all compounds tested hit in one or more screens of this group. Calls come from the whole dose curve; as a rule, active = well fitted curve in the direction sought with a large enough effect; inconclusive = small, poorly fitted or top-dose-only effect, or another doubt; inactive = no such curve, though single readings can be large; an effect the other way counts as inactive or inconclusive. Potency is the fitted concentration of half-maximal effect.

SMILES	FLuc modulator	Rab9 prom act	NPC1 promoter act	SMN2 splice up	ELG1 repair inh	ELG1 genotox
CN1CCc2c(c3ccccc3n2C)C1	0.1%	2.0%	0.9%	-13.1%	-6.1%	-4.6%
CCc1cc2c(=O)c(-c3nc(C)cs3)coc2cc1O	1.9µM*	?	2.0%	/	?	?
O=C(CCl)N(c1ccccc1)c1ccccc1	-1.1%	-54.0%	-37.7%	/	20.6µM*	-13.2%
COc1ccccc1/C=C/C(=O)NC(=S)Nc1ccccn1	10.7µM*	14.3%	?	/	?	23.1µM*
C=CCNC(=O)CN(c1ccccc1OCC)S(=O)(=O)c1ccc(C)cc1	1.2%	-7.3%	-3.6%	13.6%	-1.5%	0.2%
CC(=O)c1c(C)[nH]c(C(=O)OCc2nc3ccsc3c(=O)[nH]2)c1C	?	29.8%	?	/	22.2%	?
COc1ccc(-c2ccc(-c3noc(-c4cccs4)n3)c(OC)n2)cc1	-14.0%	28.1%	16.3%	12.3%	?	?
CSc1ccc(/C=C/C(=O)OCC(=O)NC(C)C)cc1	-11.9%	3.4%	-0.3%	20.1%	?	-1.5%
O=C(N/N=C/c1cccc([N+](=O)[O-])c1)C1COc2ccccc2O1 (configuration not stated)	-1.1%	1.1%	-0.2%	/	-3.9%	0.9%
CCOC(=O)Cc1csc(Nc2ccc(Cl)cc2)n1	?	-4.4%	2.5%	?	?	2.9%
Cc1nn(-c2ccc(N3CCCCC3)nn2)c(C)c1CCC(=O)Nc1ccc(F)c(F)c1	5.36µM*	2.51µM*	2.51µM*	/	?	0.6%
CCOc1ccc(CCNC(=O)C2CCN(C(=O)N3CC(CC)Oc4ccc(C)cc43)CC2)cc1 (configuration not stated)	-9.4%	/	/	/	/	/
COc1ccc2cc(-c3nc(-c4ccc(N(C)C)cc4)no3)c(=O)oc2c1	4.3%	/	/	/	/	/
CNC(=O)/C(C#N)=C/c1c(N(Cc2ccccc2)Cc2ccccc2)nc2c(C)cccn2c1=O	-8.1%	-9.1%	-2.1%	-15.2%	23.1µM*	-17.5%
O=C(Nc1ccc(-c2nc3ccccc3o2)cc1)c1cc(-n2cnnc2)ccc1Cl	?	-2.7%	-2.0%	-80.1%	?	0.1%
CC1(C)CC(=O)C=C(c2cccc(CO)c2)C1	12.0%	-1.4%	3.8%	/	-0.8%	2.8%
NC1=NC(=O)/C(=C\c2ccco2)S1	16.9µM*	0.1%	-3.1%	/	-2.2%	1.8%
CC(C)(C)Nc1cccccc1=O	4.8%	0.7%	1.6%	/	4.4%	-0.7%
Cc1ccc(S(=O)(=O)N2CCN(C(=O)CCn3nc(C)c(C)c3C)CC2)cc1C	0.1%	-4.9%	-0.5%	/	1.0%	-1.2%
O=C(NCc1ccco1)C(c1ccncc1)N(CCC1=CCCCC1)C(=O)Cn1nnc2ccccc21 (configuration not stated)	-1.5%	-10.8%	0.1%	-2.9%	-9.2%	-0.3%
C=CCC[C@@H](Cc1ccc(F)cc1)C(=O)OC[C@H](C)NC(=O)[C@H](CC=C)CC(=O)N(CCO)Cc1ccccc1	/	/	/	/	25.9µM*	-8.2%
CCCc1ccc2oc(C(=O)NCCc3cnn(C)c3)c(C)c2c1	13.5µM*	1.78µM*	3.55µM*	/	?	?
Cc1ccc(NC(=O)C(=O)Nc2ccccn2)cc1	0.536µM*	0.316µM*	?	1.58µM*	?	?
Cc1cccc2sc(NC(=O)c3ccc(Cl)s3)nc12	?	21.1%	1.6%	-32.6%	?	7.3%
CCc1ccc(NC(=O)c2ccc3ncsc3c2)cc1	2.69µM*	3.55µM*	1.41µM*	8.91µM*	?	?
SMILES	FLuc modulator	Rab9 prom act	NPC1 promoter act	SMN2 splice up	ELG1 repair inh	ELG1 genotox
COc1ccccc1NC(=S)N(Cc1ccco1)Cc1cc2cc(C)cc(C)c2[nH]c1=O	-0.5%	-7.5%	-20.0%	-4.1%	11.6µM*	-5.7%
Cc1ccc(C(=O)N/C(=C\c2ccco2)C(=O)NCCc2c[nH]c3ccccc23)cc1	15.1µM*	0.0%	0.6%	17.4%	-6.2%	3.4%
CN(C(=O)c1cccs1)c1ccc(OCC(=O)N2CCC(C(N)=O)CC2)cc1	-7.2%	-1.0%	-12.1%	-40.9%	14.6µM*	-8.6%
COc1ccc(Nc2cc(C)c3c(O)cccc3n2)cc1	21.3µM*	19.9%	7.1%	/	?	4.5%
O=c1[nH]c(SCc2ccc([N+](=O)[O-])cc2)nc2c1CCCC2	0.7%	/	/	/	/	/
CC(=O)COc1ccc2c(C)c(C)c(=O)oc2c1	0.5%	?	6.1%	-7.1%	?	?
CC(C)Cc1ccc(/C=C/C(=O)N2CCOCC2)cc1	10.7µM*	2.24µM*	2.82µM*	12.6µM*	?	?
O=C(/C=C/c1cn(-c2ccccc2)nc1-c1cccnc1)N1CCCC1	?	-2.1%	-2.5%	-12.5%	13µM*	-13.2%
C/C=C/C=C/C(=O)Nc1nccs1	?	?	3.8%	-6.3%[1.84 µM]	?	10.8%
Cc1cc(O)c(/C=N/OCc2ccc(Cl)cc2Cl)c(=O)o1	?	-2.5%	-0.7%	-10.7%	-14.6%	-6.3%
COc1ccc(NC(=O)c2ccc(NC(=O)CCS(=O)(=O)c3cccs3)cc2)cc1Cl	4.9%	/	/	15.8µM*	/	/
C/C(=N\NC(=O)c1n[nH]c2c1CCC2)c1cccs1	0.601µM*	?	?	/	?	?
CCc1ccc2oc(C(=O)Nc3cccnc3)c(C)c2c1	2.13µM*	3.98µM*	?	/	?	4.11µM*
COc1ccc(-c2oc3cccnc3c2/C=C/c2ccc(OC)c(OC)c2)cc1	7.57µM*	2.7%	1.7%	/	?	1.6%
CNc1ccc(/C=C/C(=O)c2ccc(C)cc2)cc1[N+](=O)[O-]	?	-1.1%	5.0%	1.4%	?	?
O=C(Nc1nnc(Cc2ccc(Cl)cc2)s1)c1cccs1	-0.9%	20.4%	17.1%	15.3%	?	21.3%
CCN1CCN(C(=O)N[C@H](C(=O)N[C@@H]2C(=O)N3[C@@H]2SC(C)(C)[C@@H]3C(=O)O)c2ccccc2)C(=O)C1=O	/	/	/	-8.7%[20.6 µM]	/	/
COc1ccc(-c2c(C)c3ccc(O)cc3oc2=O)cc1	15.1µM*	13.8%	?	/	?	13.4%[9.26 µM]
